Results from PubChem BioAssay (NCATS).
Records with an inconclusive call do not appear. Activity calls are given as the source filed them. Unless noted, the call rests on the fitted dose curve.

Key:
[1] = molecular target: Estrogen receptor (Homo sapiens) (UniProt P03372); test: qHTS assay for small molecule antagonists of estrogen receptor alpha signaling (AID 588513; active means well fitted curve in the direction sought with a large enough effect in the signal ratio, with a control signal flat, not every such curve was filed as active; the % refers to the signal ratio; further: on the % scale 0 is the no-effect control and ±100 the full control effect)
Chain of Estrogen receptor (Homo sapiens) (P03372 whole entry, looked up): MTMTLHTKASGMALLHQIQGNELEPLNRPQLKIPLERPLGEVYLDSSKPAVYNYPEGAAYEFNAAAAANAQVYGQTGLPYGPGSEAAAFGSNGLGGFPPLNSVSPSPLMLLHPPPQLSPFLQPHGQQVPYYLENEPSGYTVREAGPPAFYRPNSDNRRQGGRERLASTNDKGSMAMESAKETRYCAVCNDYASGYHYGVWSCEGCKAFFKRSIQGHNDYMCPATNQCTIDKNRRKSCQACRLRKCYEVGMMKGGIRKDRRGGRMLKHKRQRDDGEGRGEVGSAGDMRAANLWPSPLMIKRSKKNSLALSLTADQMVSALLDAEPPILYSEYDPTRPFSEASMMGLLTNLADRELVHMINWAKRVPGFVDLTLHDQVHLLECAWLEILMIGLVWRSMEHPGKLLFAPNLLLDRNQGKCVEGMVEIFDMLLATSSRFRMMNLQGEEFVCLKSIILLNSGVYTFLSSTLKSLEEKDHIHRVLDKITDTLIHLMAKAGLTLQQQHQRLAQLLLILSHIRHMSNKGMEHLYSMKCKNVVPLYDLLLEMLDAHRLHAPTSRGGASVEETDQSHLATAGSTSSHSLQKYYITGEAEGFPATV
Method in brief: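 Antagonist-mode qHTS in ER-alpha-UAS-bla HEK 293 cells: compound titration, 0.5nM estradiol for 18 h, CCF4 fluorescence, Hill-derived IC50.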

[2] = molecular target: Estrogen receptor (Homo sapiens) (UniProt P03372); test: qHTS assay for small molecule agonists of estrogen receptor alpha signaling (AID 588514);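 further: 0% = vehicle only and 100% = reference agonist; nearly all actives have a fitted effect of over 70% in size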
Method in brief: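 ER-alpha-UAS-bla GripTite HEK 293 cells in medium with 2% charcoal/dextran-treated FBS were treated with compound titrations at 37 C for 18 hrs; beta-lactamase reporter read by CCF4 fluorescence after 2 hrs at RT.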

[3] = molecular target: Peroxisome proliferator-activated receptor gamma (Homo sapiens) (UniProt P37231); test: qHTS assay for small molecule agonists of peroxisome proliferator-activated receptor gamma signaling (AID 588536; active means well fitted curve in the direction sought with a large enough effect in the signal ratio, with a control signal flat, not every such curve was filed as active; the % refers to the signal ratio;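 further: 0% = DMSO basal wells and 100% = rosiglitazone at 2 µM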)
Chain of Peroxisome proliferator-activated receptor gamma (Homo sapiens) (P37231 whole entry, looked up): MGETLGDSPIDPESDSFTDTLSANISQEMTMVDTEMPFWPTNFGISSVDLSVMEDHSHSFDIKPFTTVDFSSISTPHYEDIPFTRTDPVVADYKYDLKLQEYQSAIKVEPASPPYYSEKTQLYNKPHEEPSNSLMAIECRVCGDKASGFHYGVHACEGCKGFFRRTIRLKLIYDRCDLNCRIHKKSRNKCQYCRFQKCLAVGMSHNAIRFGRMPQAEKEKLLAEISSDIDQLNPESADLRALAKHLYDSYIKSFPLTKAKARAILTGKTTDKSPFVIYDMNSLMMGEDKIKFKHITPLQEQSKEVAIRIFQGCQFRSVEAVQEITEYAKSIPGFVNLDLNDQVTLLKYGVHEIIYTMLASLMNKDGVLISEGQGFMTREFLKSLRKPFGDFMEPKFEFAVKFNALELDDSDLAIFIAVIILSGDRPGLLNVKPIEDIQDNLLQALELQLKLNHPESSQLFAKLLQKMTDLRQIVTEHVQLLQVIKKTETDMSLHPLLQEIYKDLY
Method in brief: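 Ratiometric blue/green fluorescence (405 nm excitation; 460 and 530 nm emission) from CCF4-loaded HEK293 reporter cells serves as signal. Exposure to test compounds lasts 16 h at 37 C in medium containing 1% charcoal/dextran-treated serum.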

[4] = molecular target: Peroxisome proliferator-activated receptor gamma (Homo sapiens) (UniProt P37231); test: qHTS assay for small molecule antagonists of peroxisome proliferator-activated receptor gamma signaling (AID 588537; active means well fitted inhibition curve with a large enough effect in the signal ratio, with a control signal flat, not every such curve was filed as active; the % refers to the signal ratio;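 further: reporter cells co-stimulated with 50 nM rosiglitazone agonist during compound treatment; % of control where 0% means no effect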)
Method in brief: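 Inhibitors of agonist-stimulated UAS-bla reporter activity were sought in HEK293 cells; rosiglitazone (50 nM) defined full signal and DMSO baseline. Curves fitted to Hill model gave IC50 and efficacy.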

[5] = molecular target: Vitamin D3 receptor (Homo sapiens) (UniProt P11473); test: qHTS assay for small molecule antagonists of vitamin D receptor signaling (AID 588541);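 further: receptor activated by calcitriol during compound treatment; series mostly up to about 77 µM; on the % scale 0 is the no-effect control and ±100 the full control effect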
Chain of Vitamin D3 receptor (Homo sapiens) (P11473 whole entry, looked up): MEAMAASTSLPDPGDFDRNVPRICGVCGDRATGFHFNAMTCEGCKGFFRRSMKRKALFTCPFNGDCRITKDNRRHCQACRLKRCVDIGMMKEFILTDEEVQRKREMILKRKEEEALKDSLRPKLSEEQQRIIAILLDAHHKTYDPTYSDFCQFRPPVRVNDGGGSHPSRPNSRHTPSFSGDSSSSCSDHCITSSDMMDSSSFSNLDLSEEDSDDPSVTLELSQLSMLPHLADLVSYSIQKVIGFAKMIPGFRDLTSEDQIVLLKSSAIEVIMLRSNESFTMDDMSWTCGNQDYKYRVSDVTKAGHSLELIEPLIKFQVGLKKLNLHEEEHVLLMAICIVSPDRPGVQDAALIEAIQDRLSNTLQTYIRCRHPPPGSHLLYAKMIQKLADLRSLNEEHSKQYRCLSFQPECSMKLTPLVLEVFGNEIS
Method in brief: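 Antagonist-mode beta-lactamase reporter assay: HEK293T VDR-UAS-bla cells were exposed to titrated compound alongside 1-alpha,25-dihydroxyvitamin D3 at 3 nM final for 16 h. Values were normalized to the 50 nM agonist control and DMSO basal, with IC50 and efficacy from Hill equation fits.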

[6] = molecular target: Retinoic acid receptor RXR-alpha (Homo sapiens) (UniProt P19793); test: qHTS assay for small molecule agonists of retinoid X receptor alpha signaling (AID 588544);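 further: 0% = DMSO basal wells and 100% = reference agonist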
Chain of Retinoic acid receptor RXR-alpha (Homo sapiens) (P19793 whole entry, looked up): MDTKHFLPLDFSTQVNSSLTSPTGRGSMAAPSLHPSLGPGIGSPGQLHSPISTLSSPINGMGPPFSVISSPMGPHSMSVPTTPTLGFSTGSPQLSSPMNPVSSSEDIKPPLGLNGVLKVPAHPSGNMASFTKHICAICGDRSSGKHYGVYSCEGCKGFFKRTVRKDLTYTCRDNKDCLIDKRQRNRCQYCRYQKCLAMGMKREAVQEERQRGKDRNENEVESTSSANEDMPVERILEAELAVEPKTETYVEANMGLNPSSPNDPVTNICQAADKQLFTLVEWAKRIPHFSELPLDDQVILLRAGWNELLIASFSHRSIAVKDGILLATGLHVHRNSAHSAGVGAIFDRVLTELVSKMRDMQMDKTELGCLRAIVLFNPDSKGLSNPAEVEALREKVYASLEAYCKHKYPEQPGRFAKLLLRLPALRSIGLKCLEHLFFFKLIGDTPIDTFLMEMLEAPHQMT

[7] = molecular target: Thyroid hormone receptor beta (Homo sapiens) (UniProt P10828); test: qHTS assay for small molecule agonists of thyroid hormone receptor beta signaling (AID 588545)
Chain of Thyroid hormone receptor beta (Homo sapiens) (P10828 whole entry, looked up): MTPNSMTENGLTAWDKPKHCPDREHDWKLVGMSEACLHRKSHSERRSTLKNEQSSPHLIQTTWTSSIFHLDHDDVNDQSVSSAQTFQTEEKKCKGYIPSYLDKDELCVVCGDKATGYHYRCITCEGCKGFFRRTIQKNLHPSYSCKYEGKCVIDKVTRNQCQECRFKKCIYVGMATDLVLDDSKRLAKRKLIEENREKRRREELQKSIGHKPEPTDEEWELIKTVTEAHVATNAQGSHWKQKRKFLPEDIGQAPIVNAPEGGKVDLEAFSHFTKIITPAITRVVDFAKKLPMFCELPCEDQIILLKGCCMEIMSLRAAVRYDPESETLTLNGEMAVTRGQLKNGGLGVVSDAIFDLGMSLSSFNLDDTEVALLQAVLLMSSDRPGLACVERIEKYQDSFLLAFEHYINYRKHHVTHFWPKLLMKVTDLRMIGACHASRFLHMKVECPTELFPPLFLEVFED
Method in brief: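 Agonist-mode beta-lactamase reporter assay, HEK 293 cells, 2% charcoal/dextran FBS; cells plated 4 hrs, compound 18 hrs at 37 C, CCF4 2 hrs RT. Normalized to 10 nM T3 (100%) and DMSO (0%); Hill fit gives EC50, efficacy.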

[8] = qHTS assay for small molecule antagonists of retinoid X receptor alpha signaling (AID 588546; active means well fitted inhibition curve with a large enough effect in the signal ratio, with a control signal flat, not every such curve was filed as active; the % refers to the signal ratio;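 further: cells stimulated with 9-cis-retinoic acid as agonist; on the % scale 0 is the no-effect control and ±100 the full control effect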); conditions: HEK293T RXRa-UAS-bla, beta-lactamase ratio, antagonist mode; measured here: W530 green channel, cytotoxicity proxy
Method in brief: (§1)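 Beta-lactamase reporter inhibition, read as CCF4 fluorescence ratio (ex 405, em 460/530 nm) after 2 h at RT. HEK293T UAS-bla cells, 2500/well, were stimulated with 9-cis-RA at 500 or 100 nM final alongside test compound for 18 h at 37 C.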

[9] = molecular target: Retinoic acid receptor RXR-alpha (Homo sapiens) (UniProt P19793); test: as above; conditions: HEK293T RXRa-UAS-bla, beta-lactamase ratio, antagonist mode
Method in brief: as §1

[10] = molecular target: Thyroid hormone receptor beta (Homo sapiens) (UniProt P10828); test: qHTS assay for small molecule antagonists of thyroid hormone receptor beta signaling (AID 588547; active means well fitted inhibition curve with a large enough effect in the signal ratio, with a control signal flat, not every such curve was filed as active; the % refers to the signal ratio;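 further: cells stimulated with 0.4 nM T3 agonist during compound exposure; series mostly up to about 77 µM; on the % scale 0 is the no-effect control and ±100 the full control effect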); conditions: TR-UAS-bla HEK293, beta-lactamase ratio, antagonist mode, 18 h
Method in brief: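 Inhibition of T3-driven (0.4nM final) beta-lactamase reporter activity was measured over 0.59 nM to 92 uM compound after 18 h at 37 C. The cells were GripTite HEK293 TR-UAS-bla in charcoal/dextran-stripped serum, with CCF4 ratio read-out and IC50 from Hill fits.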

[11] = qHTS assay for environmental chemicals that activate the Aryl hydrocarbon Receptor (AhR) signaling pathway (AID 651777; active means well fitted curve in the direction sought with a large enough effect; an effect the other way counts as inactive or inconclusive; further: % of control where 0% means no effect; nearly all actives have a fitted effect of over 15% in size); conditions: 1A2-DRE human hepatoma cells, luciferase, 24 h; activation: stronger effect = higher value
Method in brief: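 1A2-DRE human hepatoma reporter line; 1,200 cells/well; cmpd or DMSO 24 h, 37 C/5% CO2; One-Glo 30 min RT; luciferase lum.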

[12] = molecular target: Peroxisome proliferator-activated receptor alpha (Homo sapiens) (UniProt Q07869); test: qHTS assay for small molecule agonists of the peroxisome proliferator-activated receptor alpha (PPARalpha) signaling pathway (AID 651778; active means well fitted curve in the direction sought with a large enough effect; an effect the other way counts as inactive or inconclusive; further: % of control where 0% means no effect); conditions: PathHunter PPARalpha complementation, chemiluminescence, 6 h; max response: stronger effect = higher value
Chain of Peroxisome proliferator-activated receptor alpha (Homo sapiens) (Q07869 whole entry, looked up): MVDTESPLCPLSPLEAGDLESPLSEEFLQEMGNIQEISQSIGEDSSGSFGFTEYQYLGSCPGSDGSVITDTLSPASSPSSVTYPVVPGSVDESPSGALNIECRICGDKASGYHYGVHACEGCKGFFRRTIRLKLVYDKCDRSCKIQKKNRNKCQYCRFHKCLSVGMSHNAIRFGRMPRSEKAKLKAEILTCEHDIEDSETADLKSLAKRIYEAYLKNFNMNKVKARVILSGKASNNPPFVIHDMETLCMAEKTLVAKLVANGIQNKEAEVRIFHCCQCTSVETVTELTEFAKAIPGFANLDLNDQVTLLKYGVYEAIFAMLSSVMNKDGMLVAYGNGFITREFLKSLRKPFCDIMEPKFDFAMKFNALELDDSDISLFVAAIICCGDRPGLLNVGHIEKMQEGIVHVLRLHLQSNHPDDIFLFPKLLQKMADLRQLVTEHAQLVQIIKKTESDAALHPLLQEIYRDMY
Method in brief: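 Chemiluminescence from complemented enzyme reported PPARalpha activation in cells after 6 hr of compound treatment at 37 C. The detection reagent was incubated for 60 min at room temperature, and compounds were scored as agonists.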

[13] = qHTS assay for small molecule agonists of the antioxidant response element (ARE) signaling pathway measured by Nrf2-dependant transcriptional activity (AID 720636; active means well fitted curve in the direction sought with a large enough effect in the repeat runs; an effect the other way counts as inactive or inconclusive;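 further: HepG2 cells with an ARE-driven luciferase reporter; % of control where 0% means no effect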)
Method in brief: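 Cells: ARE-luc HepG2 with Nrf2-responsive luciferase. Medium contained 1% dialyzed FBS. Compound exposure lasted 16 hr at 37 C and 5% CO2, followed by ONE-Glo luciferase detection.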

[14] = qHTS assay for small molecule agonists of the antioxidant response element (ARE) signaling pathway measured by Nrf2-dependant transcriptional activity - cell viability counter screen (AID 720653; active means well fitted curve in the direction sought with a large enough effect in the repeat runs; an effect the other way counts as inactive or inconclusive; further: on the % scale 0 is the no-effect control and ±100 the full control effect); conditions: ARE-bla HepG2 viability, CellTiter-Glo ATP luminescence, 16 h; max response: stronger effect = lower value
Method in brief: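 Cytotoxicity counter screen: intracellular ATP quantified by CellTiter-Glo luminescence in the same ARE-bla HepG2 plates, after 16 h compound exposure and a 2 h beta-lactamase substrate step.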

[15] = qHTS assay for cell viability of HEK293 cells (AID 743288; active means well fitted curve in the direction sought with a large enough effect; an effect the other way counts as inactive or inconclusive; further: on the % scale 0 is the no-effect control and ±100 the full control effect; nearly all actives have a fitted effect of over 50% in size); conditions: ATP luminescence (CellTiter-Glo), 18 h; max response: stronger effect = lower value
Method in brief: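 Luminescent ATP quantitation served as the viability read-out. Cells (parental HEK293, 2,000/well) received compounds after at least 5 h at 37 C and were exposed for 18 h before a 30 min room-temperature reagent step.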

[16] = molecular target: Nuclear receptor subfamily 1 group I member 2 (Rattus norvegicus) (UniProt Q9R1A7); test: qHTS assay for small molecule activators of the rat pregnane X receptor (rPXR) signaling pathway (AID 651751; call rule not given here; further: 0% is about no effect); conditions: rPXR reporter cells, luciferase (One-Glo), 24 h
Chain of Nuclear receptor subfamily 1 group I member 2 (Rattus norvegicus) (Q9R1A7 whole entry, looked up): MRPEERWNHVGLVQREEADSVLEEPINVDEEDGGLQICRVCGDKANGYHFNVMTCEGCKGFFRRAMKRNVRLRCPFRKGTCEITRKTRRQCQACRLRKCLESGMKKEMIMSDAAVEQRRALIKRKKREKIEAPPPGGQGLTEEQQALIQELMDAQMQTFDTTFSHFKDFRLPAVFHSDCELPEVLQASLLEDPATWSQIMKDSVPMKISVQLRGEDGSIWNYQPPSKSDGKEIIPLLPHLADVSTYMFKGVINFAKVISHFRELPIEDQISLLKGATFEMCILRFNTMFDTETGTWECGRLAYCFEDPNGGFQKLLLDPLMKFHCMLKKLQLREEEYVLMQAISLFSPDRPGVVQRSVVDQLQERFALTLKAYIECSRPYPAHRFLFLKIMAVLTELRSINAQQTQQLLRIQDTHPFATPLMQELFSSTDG

[17] = qHTS assay for small molecule activators of the p53 signaling pathway (AID 651743; active means well fitted activation curve with a large enough effect in the signal ratio, not every such curve was filed as active; the % refers to the signal ratio; further: series mostly up to about 92 µM; % of control where 0% means no effect); conditions: HCT-116 p53RE-bla, beta-lactamase FRET ratio, 16 h; activation: stronger effect = higher value
Method in brief: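 Screen for p53 pathway agonists uses stably transfected p53RE-bla HCT-116 cells, 4,000 per well, treated 16 h at 37 C with compounds in DMSO.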

[18] = qHTS assay for cell viability of the p53RE-bla HCT-116 cell line (AID 743292; active means well fitted curve in the direction sought with a large enough effect; an effect the other way counts as inactive or inconclusive; further: on the % scale 0 is the no-effect control and ±100 the full control effect; nearly all actives have a fitted effect of over 55% in size)
Method in brief: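 HCT-116 p53RE-bla cells seeded 4,000/well; 5 h at 37 C; compound (DMSO) added; 16 h at 37 C; CellTiter-Glo added, 30 min RT; luminescence read.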

[19] = molecular target: Peroxisome proliferator-activated receptor delta (Homo sapiens) (UniProt Q03181); test: qHTS assay for small molecule agonists of peroxisome proliferator-activated receptor delta signaling (AID 588534);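 further: 0% = DMSO basal wells and 100% = positive control agonist at 10 µM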
Chain of Peroxisome proliferator-activated receptor delta (Homo sapiens) (Q03181 whole entry, looked up): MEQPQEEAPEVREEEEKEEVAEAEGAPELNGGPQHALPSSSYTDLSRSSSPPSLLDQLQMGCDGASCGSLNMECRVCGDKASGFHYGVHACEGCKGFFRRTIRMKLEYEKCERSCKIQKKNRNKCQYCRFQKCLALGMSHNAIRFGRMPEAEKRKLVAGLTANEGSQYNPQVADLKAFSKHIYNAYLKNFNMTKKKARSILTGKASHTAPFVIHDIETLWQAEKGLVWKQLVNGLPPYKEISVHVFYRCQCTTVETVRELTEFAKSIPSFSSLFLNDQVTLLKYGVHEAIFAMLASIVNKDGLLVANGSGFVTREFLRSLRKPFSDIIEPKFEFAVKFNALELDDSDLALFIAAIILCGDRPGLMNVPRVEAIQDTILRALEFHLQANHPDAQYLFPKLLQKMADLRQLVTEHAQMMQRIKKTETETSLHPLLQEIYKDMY
Method in brief: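 Cell-based beta-lactamase reporter assay run in agonist mode: cells seeded and incubated 5 hrs at 37 C, compounds added and incubated 18 hrs at 37 C. CCF4 dye fluorescence read after 2 hrs at RT; EC50 and efficacy from Hill fits.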

[20] = qHTS assay for small molecule antagonists of peroxisome proliferator-activated receptor delta signaling (AID 588535); conditions: HEK293T PPARd-UAS-bla, beta-lactamase FRET ratio, 18 h; 460 nm channel;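 further: cells co-treated with a PPAR-delta agonist as stimulator during compound exposure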
Method in brief: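 Cell-based beta-lactamase assay in antagonist mode: 4000 HEK293T PPAR-delta-UAS-bla cells per well, 5 hr preincubation then 18 hr compound incubation at 37 C. IC50 obtained by Hill equation fitting.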

CCCCC(CC)COC(=O)Cl (stereo unspecified)
-5.58%: max response [8]
inactive: Potency [1] | Potency [2] | Potency [3] | Potency [4] | Potency [5] | Potency [6] | Potency [7] | max response [9] -2.38% | activity change % (negative = inhibition) [10] -1.19% | activation [11] 2.75% | max response [12] -1.56% | Potency [13] | max response [14] -0.503% | max response [15] -1.32% | max response [16] 4.58%

COc1ccc(C(O)(c2cncnc2)C2CC2)cc1 (stereo unspecified)
inactive: Potency [1] | Potency [2] | Potency [3] | Potency [4] | Potency [5] | Potency [6] | Potency [7] | max response [9] 1.16% | activity change % (negative = inhibition) [10] -4.75% | activation [17] -2.74% | activation [11] -0.591% | max response [12] -2.81% | Potency [13] | max response [15] -5.84% | Potency [18] | max response [16] 3.59%
8.99%: max response [8]

O=c1[nH]c2ccccc2c(=O)o1
-14.4%: max response [8]
inactive: Potency [1] | Potency [2] | outcome [19] | Potency [3] | Potency [4] | Potency [5] | Potency [6] | Potency [7] | max response [9] -21.4% | activity change % (negative = inhibition) [10] -10.7% | activation [17] 1.12% | activation [11] 0.82% | max response [12] -3.96% | Potency [13] | max response [14] -1.48% | max response [15] -10.1% | Potency [18] | max response [16] -5.81%
29.4%: max response [20]

CNC(=O)Oc1ccc(N(C)C)c(C)c1
-12.9%: max response [8]
-23.4%: max response [20]
inactive: Potency [1] | Potency [2] | outcome [19] | Potency [3] | Potency [4] | Potency [5] | Potency [6] | Potency [7] | max response [9] 7.08% | activity change % (negative = inhibition) [10] -0.485% | activation [17] 2.89% | activation [11] 3.59% | max response [12] -2.96% | Potency [13] | max response [14] 5.88% | max response [15] -1.07% | max response [16] 2.85%

COC(=O)c1ccccc1CS(=O)(=O)NC(=O)Nc1nc(OC)cc(OC)n1
inactive: Potency [1] | Potency [2] | outcome [19] | Potency [3] | Potency [4] | Potency [5] | Potency [6] | Potency [7] | max response [9] -11% | activity change % (negative = inhibition) [10] 15.6% | activation [17] -2.78% | activation [11] -0.954% | max response [12] -0.343% | Potency [13] | max response [14] -5.06% | max response [15] -8.65% | Potency [18] | max response [16] -0.458%
-1.25%: max response [20]
1.62%: max response [8]

Cc1c(COC(=O)C2C(/C=C(\Cl)C(F)(F)F)C2(C)C)cccc1-c1ccccc1 (stereo unspecified)
1.28%: max response [8]
inactive: Potency [1] | Potency [2] | outcome [19] | Potency [3] | Potency [4] | Potency [5] | Potency [7] | max response [9] -11.6% | activation [17] 2.17% | activation [11] -0.984% | max response [12] -0.35% | Potency [13] | max response [14] -14.6% | max response [15] -17.7%
11.3%: max response [20]

CCCCC(CC)C(=O)Cl (stereo unspecified)
inactive: Potency [1] | Potency [2] | outcome [19] | Potency [3] | Potency [4] | Potency [6] | Potency [7] | max response [9] 2.12% | activity change % (negative = inhibition) [10] 0.279% | activation [17] -0.76% | activation [11] 0.633% | max response [12] -0.947% | Potency [13] | max response [14] -2.12% | max response [15] -4.59% | max response [16] -0.98%
-9.74%: max response [8]
9%: max response [20]

CCC(C)n1c(=O)[nH]c(C)c(Br)c1=O (stereo unspecified)
inactive: Potency [1] | Potency [2] | Potency [3] | Potency [4] | Potency [5] | Potency [6] | Potency [7] | max response [9] 5.41% | activation [17] -1.24% | activation [11] 4.91% | max response [12] -0.488% | Potency [13] | max response [14] 4.81% | max response [15] -3.11% | max response [16] -6.26%
-12.2%: max response [8]

Cn1cc(-c2ccccc2)c(=O)c(-c2cccc(C(F)(F)F)c2)c1
inactive: Potency [1] | Potency [2] | Potency [3] | Potency [4] | Potency [7] | max response [9] -21.3% | activity change % (negative = inhibition) [10] 1.65% | activation [17] -5.34% | activation [11] 0.553% | max response [12] 1.29% | Potency [13] | max response [14] -0.838% | max response [15] -5.04% | Potency [18] | max response [16] 0.923%
16.9%: max response [20]
0.227%: max response [8]

CCOP(=O)(O)C(N)=O
inactive: Potency [1] | outcome [19] | Potency [3] | Potency [4] | Potency [5] | Potency [6] | Potency [7] | max response [9] -9.79% | activity change % (negative = inhibition) [10] -0.728% | max response [12] -1.31% | Potency [13] | max response [14] -6.84% | max response [15] -8.79% | Potency [18] | max response [16] -2.01%
-9.11%: max response [8]
57.5%: max response [20]
